Measured values: PubChem BioAssay AID1159580 (chemical genetic matrix, 2015)
Among all 5,500 compounds or so, about 2,000 (36%) were called active. Not shown: some 18% with an inconclusive outcome. Cut-off read from the data, not from the text of the source: active = normalized growth mostly below about 0.91 (no sharp cut-off); inconclusive = no clear call, values can overlap the other calls; inactive = mostly above about 0.92. The list shows a part of the results.

Assay: chemical genetic growth profiling, strain panel (AID 1159580);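 note: tested at 20 µM; growth read once vehicle control cultures reached saturation at 30 °C; 1 = growth at the plate median or of vehicle wells; lower values mean less growth of the strain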
Conditions: growth OD

Measured: normalized growth

COC(C)(C)CCC[C@H](C)C/C=C/C(C)=C/C(=O)OC(C)C
inactive: S. cerevisiae deletion strains, locus YJR075W, strain HOC1, hits give low values 1.02 | S. cerevisiae deletion strains, locus YKL009W, strain mrt4, hits give low values 0.979 | S. cerevisiae deletion strains, locus YKL068W, hits give low values 1.01 | S. cerevisiae deletion strains, locus YKL085W, strain MDH1 (second series), hits give low values 1 | S. cerevisiae deletion strains, locus YKL085W, strain MDH1, hits give low values 1 | S. cerevisiae deletion strains, locus YKL160W, strain elf1, hits give low values 1.02 | S. cerevisiae deletion strains, locus YKL190W, strain CNB1, hits give low values 0.985 | S. cerevisiae deletion strains, locus YKR001C, strain vps1, hits give low values 1.03 | S. cerevisiae deletion strains, locus YKR026C, strain gcn3, hits give low values 1.02 | S. cerevisiae deletion strains, locus YKR091W, strain srl3, hits give low values 1.02 | S. cerevisiae deletion strains, locus YLL001W, strain dnm1, hits give low values 1.01 | S. cerevisiae deletion strains, locus YLL026W, hits give low values 1.01 | S. cerevisiae deletion strains, locus YLL041C, strain sdh2, hits give low values 1 | S. cerevisiae deletion strains, locus YLR027C, strain aat2, hits give low values 1.01 | S. cerevisiae deletion strains, locus YLR039C, strain RIC1, hits give low values 1.04 | S. cerevisiae deletion strains, locus YLR058C, strain SHM2, hits give low values 1 | S. cerevisiae deletion strains, locus YLR102C, strain apc9, hits give low values 1.02 | S. cerevisiae deletion strains, locus YLR113W, strain HOG1, hits give low values 0.971 | S. cerevisiae deletion strains, locus YLR221C, strain rsa3, hits give low values 0.973 | S. cerevisiae deletion strains, locus YLR258W, strain gsy2, hits give low values 1.03 | S. cerevisiae deletion strains, locus YLR262C, strain YPT6 (second series), hits give low values 0.953 | S. cerevisiae deletion strains, locus YLR262C, strain YPT6, hits give low values 1.06 | S. cerevisiae deletion strains, locus YLR268W, strain sec22, hits give low values 1.05 | S. cerevisiae deletion strains, locus YLR320W, strain mms22, hits give low values 0.992 | S. cerevisiae deletion strains, locus YLR330W, strain CHS5, hits give low values 1.01 | S. cerevisiae deletion strains, locus YLR342W, strain FKS1 (second series), hits give low values 1.02 | S. cerevisiae deletion strains, locus YLR342W, strain FKS1, hits give low values 1.01 | S. cerevisiae deletion strains, locus YLR357W, strain rsc2, hits give low values 1.01 | S. cerevisiae deletion strains, locus YLR370C, strain arc18, hits give low values 0.997 | S. cerevisiae deletion strains, locus YLR371W, strain rom2, hits give low values 1.04 | S. cerevisiae deletion strains, locus YLR384C, strain iki3, hits give low values 1 | S. cerevisiae deletion strains, locus YLR418C, strain cdc73, hits give low values 1.05 | S. cerevisiae deletion strains, locus YML016C, strain PPZ1, hits give low values 1.02 | S. cerevisiae deletion strains, locus YML032C, strain rad52, hits give low values 1.03 | S. cerevisiae deletion strains, locus YML120C, strain ndi1, hits give low values 1.01 | S. cerevisiae deletion strains, locus YML124C, strain tub3, hits give low values 1.03 | S. cerevisiae deletion strains, locus YMR058W, strain fet3, hits give low values 1.01 | S. cerevisiae deletion strains, locus YMR078C, strain ctf18, hits give low values 1.02 | S. cerevisiae deletion strains, locus YMR125W, strain sto1, hits give low values 1.02 | S. cerevisiae deletion strains, locus YMR129W, hits give low values 1.01 | S. cerevisiae deletion strains, locus YMR205C, strain PFK2, hits give low values 0.979 | S. cerevisiae deletion strains, locus YMR223W, strain ubp8, hits give low values 1.02 | S. cerevisiae deletion strains, locus YMR231W, strain pep5, hits give low values 1.03 | S. cerevisiae deletion strains, locus YMR263W, strain SAP30, hits give low values 1.01 | S. cerevisiae deletion strains, locus YMR307W, strain GAS1, hits give low values 1 | S. cerevisiae deletion strains, locus YNL067W, strain RPL9B, hits give low values 1.01 | S. cerevisiae deletion strains, locus YNL071W, strain lat1, hits give low values 1.01 | S. cerevisiae deletion strains, locus YNL128W, strain TEP1, hits give low values 1.01 | S. cerevisiae deletion strains, locus YNL153C, strain GIM3, hits give low values 1.01 | S. cerevisiae deletion strains, locus YNL183C, strain NPR1, hits give low values 0.891 | S. cerevisiae deletion strains, locus YNL209W, strain ssb2, hits give low values 0.998 | S. cerevisiae deletion strains, locus YNL233W, strain BNI4, hits give low values 1.02 | S. cerevisiae deletion strains, locus YNL248C, strain rpa49, hits give low values 0.996 | S. cerevisiae deletion strains, locus YNL250W, strain rad50, hits give low values 1.03 | S. cerevisiae deletion strains, locus YNL271C, strain bni1, hits give low values 1.03 | S. cerevisiae deletion strains, locus YNL298W, strain CLA4, hits give low values 1.03 | S. cerevisiae deletion strains, locus YNL307C, strain MCK1, hits give low values 1.04 | S. cerevisiae deletion strains, locus YNL322C, strain KRE1 (second series), hits give low values 1.05 | S. cerevisiae deletion strains, locus YNL322C, strain KRE1, hits give low values 1 | S. cerevisiae deletion strains, locus YNR049C, strain mso1, hits give low values 1.02 | S. cerevisiae deletion strains, locus YNR052C, strain pop2, hits give low values 1.02 | S. cerevisiae deletion strains, locus YOL006C, strain TOP1, hits give low values 1.07 | S. cerevisiae deletion strains, locus YOL012C, strain htz1 1.31 | S. cerevisiae deletion strains, locus YOL147C, strain pex11, hits give low values 1.02 | S. cerevisiae deletion strains, locus YOR001W, strain rrp6, hits give low values 0.987 | S. cerevisiae deletion strains, locus YOR061W, strain CKA2, hits give low values 1.01 | S. cerevisiae deletion strains, locus YOR069W, strain VPS5, hits give low values 1 | S. cerevisiae deletion strains, locus YOR070C, strain gyp1, hits give low values 0.993 | S. cerevisiae deletion strains, locus YOR080W, strain dia2, hits give low values 1.02 | S. cerevisiae deletion strains, locus YOR083W, strain WHI5, hits give low values 1.01 | S. cerevisiae deletion strains, locus YOR106W, strain vam3, hits give low values 0.948 | S. cerevisiae deletion strains, locus YOR136W, strain idh2, hits give low values 1.02 | S. cerevisiae deletion strains, locus YOR144C, strain elg1, hits give low values 1.02 | S. cerevisiae deletion strains, locus YOR184W, strain ser1, hits give low values 1.04 | S. cerevisiae deletion strains, locus YOR231W, strain MKK1, hits give low values 0.984 | S. cerevisiae deletion strains, locus YOR265W, strain rbl2, hits give low values 1.03 | S. cerevisiae deletion strains, locus YOR270C, strain vph1, hits give low values 0.931 | S. cerevisiae deletion strains, locus YOR290C, strain snf2, hits give low values 1.08 | S. cerevisiae deletion strains, locus YOR316C, strain cot1, hits give low values 1.02 | S. cerevisiae deletion strains, locus YPL051W, strain arl3, hits give low values 1 | S. cerevisiae deletion strains, locus YPL055C, strain LGE1, hits give low values 1.01 | S. cerevisiae deletion strains, locus YPL078C, strain atp4, hits give low values 1 | S. cerevisiae deletion strains, locus YPL106C, strain sse1, hits give low values 1.05 | S. cerevisiae deletion strains, locus YPL240C, strain hsp82, hits give low values 1.01 | S. cerevisiae deletion strains, locus YPL241C, strain CIN2, hits give low values 0.999 | S. cerevisiae deletion strains, locus YPL256C, strain CLN2, hits give low values 0.992 | S. cerevisiae deletion strains, locus YPR119W, strain clb2, hits give low values 1.02 | S. cerevisiae deletion strains, locus YPR141C, strain kar3, hits give low values 1.03 | S. cerevisiae deletion strains, locus YPR163C, strain tif3, hits give low values 1.04 | S. cerevisiae deletion strains, locus YPR167C, strain met16, hits give low values 1.02 | S. cerevisiae deletion strains, strain wtn01, hits give low values 1.05 | S. cerevisiae strains, strain wild type, hits give low values 1.01
